PubChem BioAssay (NCATS)
Inconclusive results are not listed. A call without a number means that no potency is given here. The source made the active and inactive calls. The call rests on the fitted dose curve; in most records, active means well fitted curve in the direction sought with a large enough effect; inconclusive means small, poorly fitted or top-dose-only effect, or another doubt; inactive means no such curve, though single readings can be large; an effect the other way counts as inactive or inconclusive.

Legend:
[1] = qHTS for Inhibitors of Plasmodium falciparum (DD2) proliferation (AID 504314);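 further: parasite DNA measured by SYBR Green fluorescence after red cell lysis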
How it was run: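 P. falciparum Dd2 is grown in erythrocytes with test compound for 72 h at 37C under 5% CO2. Growth is scored by SYBR Green I fluorescence after detergent lysis, relative to artemisinin (0.29 uM) and DMSO controls.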

[2] = qHTS for Inhibitors of Plasmodium falciparum (7G8) proliferation (AID 504316); further: nearly all actives have a fitted effect of over 65% in size; further: potency means the concentration at half of the fitted maximal effect
How it was run: (§1)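 Parasite growth measured as SYBR Green DNA fluorescence (ex 485, em 535 nm) after overnight lysis following 72 h culture at 37 °C, 0.3% parasitemia, 2.5% hematocrit. Values normalized against DMSO and 0.29 uM artemisinin controls, with plate-stack correction.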

[3] = qHTS for Inhibitors of Plasmodium falciparum (GB4) proliferation (AID 504315); further: nearly all actives have a fitted effect of over 50% in size; further: potency means the concentration at half of the fitted maximal effect
How it was run: as §1

[4] = qHTS for Inhibitors of Plasmodium falciparum (CP250) proliferation (AID 504320)
How it was run: as §1

[5] = qHTS for Inhibitors of Plasmodium falciparum (HB3) proliferation (AID 504318); further: nearly all actives have a fitted effect of over 60% in size
How it was run: as §1

Row | SMILES | Potency [1] | Potency [2] | Potency [3] | Potency [4] | Potency [5]
1 | COC(=O)C1=C(C(=O)OC)[C@@H]2N(Cc3ccccc3)c3ccccc3[C@@]23C[C@@H](C(=O)OC)N(S(=O)(=O)c2ccc([N+](=O)[O-])cc2)C3=N1 | inactive | 1690 nM (active) | – | – | –
2 | COc1cccc([C@@H]2Oc3ccc(Br)cc3C(=O)[C@@H]2OC(=O)Nc2ccc(OC(F)F)cc2)c1 | inactive | – | inactive | inactive | –
3 | COC(=O)C1=C(C(=O)OC)[C@@H]2N(C)c3ccc(OC)cc3[C@@]23C[C@@H](C(=O)OC)N(S(=O)(=O)c2ccc(OC)cc2)C3=N1 | inactive | – | inactive | inactive | –
4 | C[C@H]1Cc2c(COc3ccccc3)nc3c(c2CO1)CN(S(=O)(=O)c1ccc(C#N)cc1)CC3 | inactive | – | inactive | inactive | –
5 | CC1(OC(=O)CCc2ccccc2)C(=O)C=C2C=C(c3ccc(C#N)cc3)N(C3CCCC3)C=C2C1=O (stereo not given) | inactive | – | inactive | inactive | –
6 | CC#CCN1c2ccccc2[C@]23C[C@@H](C(=O)OC)N(C(=O)c4cc(C)oc4C)C2=NC(C(=O)OC)=C(C(=O)OC)[C@H]13 | inactive | 1510 nM (active) | – | – | –
7 | C=CCN1C=C2C(=O)C(C)(OC(=O)CCc3ccccc3)C(=O)C=C2C=C1c1ccc(C#N)cc1 (stereo not given) | inactive | – | inactive | inactive | –
8 | C=C(C(C)=O)C(O)c1ccc2ccccc2c1 (stereo not given) | inactive | – | inactive | inactive | inactive
9 | COC(=O)C1=C(C(=O)OC)[C@@H]2N(C)c3ccccc3[C@@]23C[C@@H](C(=O)OC)N(S(=O)(=O)c2ccc(OC)cc2)C3=N1 | inactive | – | inactive | inactive | –
10 | C=CCN1c2ccccc2[C@]23C[C@@H](C(=O)OC)N(S(=O)(=O)c4ccc(C#N)cc4)C2=NC(C(=O)OC)=C(C(=O)OC)[C@H]13 | inactive | – | inactive | inactive | –
11 | C/C=C/C1=Cc2ccccc2C(CC(=O)OC)N1C(=O)OC (stereo not given) | inactive | – | inactive | inactive | –
12 | CCCCc1nc2c(c3c1C[C@H](C)OC3)CN(C(=O)c1cc(I)ccc1F)CC2 | inactive | – | inactive | inactive | –
13 | CC1(OC(=O)CCc2ccccc2)C(=O)C=C2C=C(c3ccc(C#N)cc3)N(CCc3c[nH]c4ccccc34)C=C2C1=O (stereo not given) | inactive | – | inactive | inactive | –
14 | COC(=O)C1=C(C(=O)OC)[C@@H]2N(Cc3ccccc3)c3ccccc3[C@@]23C[C@@H](C(=O)OC)N(S(=O)(=O)c2c(C)noc2C)C3=N1 | inactive | 1690 nM (active) | – | – | –
15 | C=CCN1c2ccccc2[C@]23C[C@@H](C(=O)OC)N(C(=O)C4CCC4)C2=NC(C(=O)OC)=C(C(=O)OC)[C@H]13 | inactive | – | inactive | inactive | –
16 | COC(=O)C1=C(C(=O)OC)[C@@H]2N(C)c3ccccc3[C@@]23C[C@@H](C(=O)OC)N(S(=O)(=O)c2ccc4c(c2)OCCN4C)C3=N1 | inactive | – | 2390 nM (active) | inactive | –
17 | COC(=O)[C@H]1[C@@H](C)N(Cc2ccccc2)C(=O)N[C@H]1c1ccccc1 | inactive | – | inactive | inactive | inactive
18 | C=CCN1c2ccccc2[C@]23C[C@@H](C(=O)OC)N(S(=O)(=O)CCCC)C2=NC(C(=O)OC)=C(C(=O)OC)[C@H]13 | inactive | – | inactive | inactive | inactive
19 | C=CCN1c2ccccc2[C@]23C[C@@H](C(=O)OC)N(S(=O)(=O)c4c(C)noc4C)C2=NC(C(=O)OC)=C(C(=O)OC)[C@H]13 | inactive | – | inactive | inactive | inactive
20 | C=CCN1c2ccccc2[C@]23C[C@@H](C(=O)OC)N(S(=O)(=O)c4ccc5c(c4)OCCN5C)C2=NC(C(=O)OC)=C(C(=O)OC)[C@H]13 | inactive | 1690 nM (active) | – | – | –

Row | SMILES | Potency [1] | Potency [2] | Potency [3] | Potency [4] | Potency [5]
21 | Cc1cc2c(c(=O)n1-c1ccccc1)[C@H]1O[C@](c3ccsc3)(Cc3cc(C#N)ccc31)O2 | inactive | – | inactive | inactive | –
22 | COC(=O)CCCC1=CC2=C(c3ccccc3)C(=O)C(C)(OC(=O)C3CCCC3)C(=O)C2=CN1CCCOC(C)C (stereo not given) | inactive | – | inactive | inactive | –
23 | CCCCc1nc2c(c3c1C[C@H](C)OC3)CN(C(=O)Cc1cccc(OC)c1)CC2 | inactive | – | inactive | inactive | inactive
24 | CCCCS(=O)(=O)N1C2=NC(C(=O)OC)=C(C(=O)OC)[C@@H]3N(C)c4ccccc4[C@]23C[C@H]1C(=O)OC | inactive | – | inactive | inactive | –
25 | CCCCc1nc2c(c3c1C[C@H](C)OC3)CN(C(=O)NCCCC(=O)OCC)CC2 | inactive | – | inactive | inactive | –
26 | CCCCS(=O)(=O)N1C2=NC(C(=O)OC)=C(C(=O)OC)[C@@H]3N(C)c4ccc(OC)cc4[C@]23C[C@H]1C(=O)OC | inactive | – | inactive | inactive | –
27 | C[C@@H]1C[C@](C)(C(=O)c2ccc3ccccc3c2)C=C1c1ccc2ccccc2c1 | inactive | – | inactive | inactive | inactive
28 | C=CCN1c2ccccc2[C@]23C[C@@H](C(=O)OC)N(S(=O)(=O)c4ccc(Br)cc4)C2=NC(C(=O)OC)=C(C(=O)OC)[C@H]13 | inactive | inactive | – | – | –
29 | C[C@H]1Cc2c(COc3ccccc3)nc3c(c2CO1)CN(C(=O)Cc1cccs1)CC3 | inactive | – | inactive | inactive | –
30 | COC(=O)C1=C(C(=O)OC)[C@@H]2N(C)c3ccccc3[C@@]23C[C@@H](C(=O)OC)N(S(=O)(=O)c2cccs2)C3=N1 | inactive | – | inactive | inactive | –
31 | CC#CCN1c2ccccc2[C@]23C[C@@H](C(=O)OC)N(C(=O)c4ccc(Br)cc4)C2=NC(C(=O)OC)=C(C(=O)OC)[C@H]13 | inactive | – | inactive | inactive | inactive
32 | CCCCS(=O)(=O)N1C2=NC(C(=O)OC)=C(C(=O)OC)[C@@H]3Nc4ccccc4[C@]23C[C@H]1C(=O)OC | inactive | – | inactive | inactive | –
33 | C=CCNC(=O)N1CCc2nc(COc3ccccc3)c3c(c2C1)CO[C@@H](C)C3 | inactive | – | inactive | inactive | inactive
34 | O=C(C=Cc1ccc2c(c1)OCO2)c1ccccc1 | inactive | – | inactive | inactive | inactive
35 | COC(=O)C1=C(C(=O)OC)[C@@H]2N(Cc3ccccc3)c3ccccc3[C@@]23C[C@@H](C(=O)OC)N(C(=O)COCc2ccccc2)C3=N1 | inactive | – | inactive | inactive | –
36 | CCOC(=O)CCCNC(=O)N1CCc2nc(-c3ccc(OC)cc3C)c3c(c2C1)CO[C@@H](c1ccccc1)C3 | inactive | 1690 nM (active) | – | – | –
37 | C=CCN1c2ccccc2[C@]23C[C@@H](C(=O)OC)N(C(=O)c4cc(C)oc4C)C2=NC(C(=O)OC)=C(C(=O)OC)[C@H]13 | inactive | – | inactive | inactive | –
38 | CC#CCN1c2ccccc2[C@]23C[C@@H](C(=O)OC)N(C(=O)OCC)C2=NC(C(=O)OC)=C(C(=O)OC)[C@H]13 | inactive | – | inactive | inactive | inactive
39 | COC(=O)c1ccccc1S(=O)(=O)N1CCc2nc(-c3ccccc3)c3c(c2C1)CO[C@@H](C)C3 | inactive | inactive | – | – | –
